An excerpt weighted towards active compounds, which were near 2.4% of everything screened.
PERK inh – block of dimerizer-induced PERK translation repression, primary screen, PERK inhibitor project, CHO PERK-DD cells, SEAP luminescence, HTS. Eukaryotic translation initiation factor 2-alpha kinase 3 (Homo sapiens), Q9NZJ5. CHO PERK-DD fusion, SEAP luminescence translation reporter. inhibition, % at 5.6 µM. 0.17% of 220,000 active. AID 1416, 2008;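 active = inhibition above the mean inhibition of all tested compounds plus 3 SD, set separately per screening campaign, cut at about 2.9% in these data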;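 note: PERK kinase domain activated by AP20187 dimerizer at 100 nM; 0% = DMSO with dimerizer and 100% = rapamycin at 8.4 µM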
eIF4E-4G inh – eIF4E–eIF4G protein interaction inhibitors, primary screen, biochemical, uHTS, TR-FRET, eIF4GI fragment | inhibition, % at 21.7 µM | Eukaryotic translation initiation factor 4E (Mus musculus) + Eukaryotic translation … | AID 782, 2007 | TR-FRET eIF4E-eIF4GI(517-606) binding, 2 h | 0.37% of 220,000 active;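 active = inhibition above about 30%, limit read from the data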;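 note: 0% = full FRET control wells and 100% = background wells lacking eIF4GI fragment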
Target sequence (P63073 whole entry, looked up, the tested form may be a part): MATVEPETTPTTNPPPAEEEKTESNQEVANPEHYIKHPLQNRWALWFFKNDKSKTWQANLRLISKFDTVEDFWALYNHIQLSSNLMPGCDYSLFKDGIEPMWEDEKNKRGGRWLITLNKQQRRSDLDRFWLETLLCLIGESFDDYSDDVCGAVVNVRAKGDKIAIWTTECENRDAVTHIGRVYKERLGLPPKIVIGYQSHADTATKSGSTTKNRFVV
Target sequence (Q04637 whole entry, looked up, the tested form may be a part): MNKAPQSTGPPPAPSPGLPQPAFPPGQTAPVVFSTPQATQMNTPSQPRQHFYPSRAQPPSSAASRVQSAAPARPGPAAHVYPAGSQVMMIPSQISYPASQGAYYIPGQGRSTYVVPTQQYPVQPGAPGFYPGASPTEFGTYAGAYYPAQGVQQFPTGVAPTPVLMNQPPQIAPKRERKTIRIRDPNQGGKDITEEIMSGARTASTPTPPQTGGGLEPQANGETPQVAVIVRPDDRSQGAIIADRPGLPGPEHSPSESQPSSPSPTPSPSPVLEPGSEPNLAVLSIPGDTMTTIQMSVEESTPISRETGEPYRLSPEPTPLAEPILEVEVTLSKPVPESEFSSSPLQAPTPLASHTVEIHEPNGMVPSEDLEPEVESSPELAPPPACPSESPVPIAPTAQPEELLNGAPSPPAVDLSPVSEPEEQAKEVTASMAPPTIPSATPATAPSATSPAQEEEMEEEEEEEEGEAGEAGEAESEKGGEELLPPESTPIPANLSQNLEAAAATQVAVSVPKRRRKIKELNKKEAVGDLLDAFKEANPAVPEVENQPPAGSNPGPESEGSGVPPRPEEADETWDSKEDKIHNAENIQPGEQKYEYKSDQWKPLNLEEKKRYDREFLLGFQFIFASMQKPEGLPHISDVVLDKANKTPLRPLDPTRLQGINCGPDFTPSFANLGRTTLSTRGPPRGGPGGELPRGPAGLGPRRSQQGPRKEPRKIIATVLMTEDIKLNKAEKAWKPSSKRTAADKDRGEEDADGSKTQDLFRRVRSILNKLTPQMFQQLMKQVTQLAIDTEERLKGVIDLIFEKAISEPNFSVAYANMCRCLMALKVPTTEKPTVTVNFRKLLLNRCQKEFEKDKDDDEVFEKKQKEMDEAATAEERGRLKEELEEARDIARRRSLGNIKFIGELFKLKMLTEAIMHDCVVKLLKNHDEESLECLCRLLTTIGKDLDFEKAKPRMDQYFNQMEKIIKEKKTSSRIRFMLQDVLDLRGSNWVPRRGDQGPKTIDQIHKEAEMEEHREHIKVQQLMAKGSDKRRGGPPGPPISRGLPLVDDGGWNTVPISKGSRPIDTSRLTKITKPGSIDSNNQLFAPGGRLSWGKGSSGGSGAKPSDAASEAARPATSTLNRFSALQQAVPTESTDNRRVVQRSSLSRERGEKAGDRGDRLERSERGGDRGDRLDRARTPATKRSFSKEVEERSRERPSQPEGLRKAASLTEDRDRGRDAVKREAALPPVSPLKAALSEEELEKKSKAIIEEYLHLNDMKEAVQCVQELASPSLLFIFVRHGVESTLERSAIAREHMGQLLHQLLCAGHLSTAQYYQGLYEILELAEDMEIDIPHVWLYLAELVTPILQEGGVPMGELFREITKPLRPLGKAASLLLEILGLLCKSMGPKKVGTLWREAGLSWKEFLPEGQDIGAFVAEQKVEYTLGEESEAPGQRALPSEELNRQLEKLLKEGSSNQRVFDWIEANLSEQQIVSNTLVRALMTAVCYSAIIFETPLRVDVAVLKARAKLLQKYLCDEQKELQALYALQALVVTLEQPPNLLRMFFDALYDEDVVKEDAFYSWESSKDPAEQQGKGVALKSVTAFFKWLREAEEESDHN
PABP1 MLLE inh – inhibitors of PABP1 MLLE–PAM2 peptide binding, primary screen, biochemical, fluorescence polarization, FITC-PAM2, GST-MLLE; Polyadenylate-binding protein 1 (Homo sapiens), P11940; inhibition, % at 20 µM; 0.36% of 360,000 active; in the data active = inhibition above about 35%, passing the limit was not always enough;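 note: plate controls were DMSO wells with GST-MLLE for no effect and wells lacking GST-MLLE protein for full effect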
PABP FP inh – PABP poly(A) RNA binding inhibitors, primary screen, biochemical, fluorescence polarization, uHTS | Polyadenylate-binding protein 1 (Homo sapiens), P11940 | inhibition, % at 35 µM | 1% of 290,000 active | AID 2014, 2009;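 note: calls also rest on retests at 20 µM and on dose response follow-up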
PfM18AAP inh – PfM18AAP inhibitors, malaria aminopeptidase, primary screen, biochemical, QFRET, recombinant enzyme | M18 aspartyl aminopeptidase (Plasmodium falciparum 3D7) | H-Glu-NHMec fluorogenic cleavage | inhibition, % at 7.35 µM | 1.2% of 290,000 active | AID 1822, 2009;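 active = inhibition above the campaign mean inhibition over all tested compounds plus 3 SD, cut at about 28% in these data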;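 note: 0% = plate median of test compound wells and 100% = 2 mM ZnCl2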
eIF4H inh – human eIF4H binding inhibitors, primary screen, translation initiation inhibitor project, biochemical, uHTS, fluorescence polarization. Eukaryotic translation initiation factor 4H (Homo sapiens), Q15056. eIF4H fluorescence polarization binding assay. inhibition, % at 35 µM. 0.94% of 290,000 active;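 note: calls also rest on retests at 20 µM and on dose response follow-up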
The depositor's hits bear a star; ? = inconclusive; . = not tested or not shown; [ ] = dose if it differs, or a comment. Unless noted, the rule behind the calls is not given here.

SMILES	PERK inh	eIF4E-4G inh	PABP1 MLLE inh	PABP FP inh	PfM18AAP inh	eIF4H inh
COc1ccc(CC(=O)OCCc2cc3cc(OC)c(OC)cc3c(=O)o2)cc1	.	.	-13	.	.	.
CN1C(=O)C2(c3ccccc31)C1CCCC=C1C(C#N)=C(N)C2(C#N)C#N (stereo unspecified)	0	-13	-8	66*	-1	44*
Cc1sc2nc(CSc3nc4ccccc4c(=O)n3CCCN3CCOCC3)[nH]c(=O)c2c1C	-1	-20	-75	122*	-3	?
CC(OC(=O)Cn1cnc2c1c(=O)n(C)c(=O)n2C)C(=O)NC1CCCCC1C (stereo unspecified)	.	.	-22	.	.	.
COC(=O)[C@@H](N)CS	3.0*	2	36	-4	21	-2
Cc1ccc(C)c(Nc2ncccc2C(=O)NCc2cccs2)c1	0	0	8	76*	-10	?
Cc1cccc(C)c1OCC(=O)N/N=C/c1cc2c(cc1[N+](=O)[O-])OCO2	0	-3	-1	16	22	-2
CCC(C)[C@H](N)c1cn([C@@H](CCCCN)C(=O)N2CCNCC2)nn1 (stereo partly specified)	1	0	5	50*	3	-5
COCc1cc(=O)n2[nH]c(-c3ccsc3-n3c(C)ccc3C)cc2n1	0	0	-34	66*	-2	80*
Cc1cccc(-n2ccc(=O)c(C(=O)Nc3ccc(S(=O)(=O)Nc4onc(C)c4C)cc3)n2)c1	.	.	-3	.	2	.
O=C1CC(c2ccccc2)Oc2cc(O)cc(O)c21 (stereo unspecified)	.	96*	-2	6	.	-2
O=C(O)c1cc(O)c2c(c1)C(=O)c1cc(O)cc(O)c1C2=O	-1	8	-9	76*	13	90*
Cc1ccc(C)c(N2CCN(C(=O)c3ccc(NC4=NC5CS(=O)(=O)CC5S4)cc3)CC2)c1 (stereo unspecified)	.	.	-111	0	1	1
COc1cc(NC(=S)NC(C)(C)C)c(OC)cc1Cl	0	1	30	-11	-1	0
CN(C)C(CNC(=O)CNC(=O)c1ccc(Br)cc1)c1ccccc1 (stereo unspecified)	0	1	7	8	-2	3
O=C(N/N=C\c1ccc(-c2ccccc2[N+](=O)[O-])o1)C1COc2ccccc2O1 (stereo unspecified)	0	4	8	-2	9	4
COc1ccc(Cn2cnc([N+](=O)[O-])c2)cc1[N+](=O)[O-]	3.1*	1	5	4	-1	-4
O=c1cc(N=Nc2ccc(Cl)cc2)[nH]c(=O)[nH]1	1	0	5	12	70*	6
O=c1c2ccccc2nc(-c2ccco2)n1/N=C/c1ccco1	-1	0	6	91*	1	97*
O=C(/C=C/c1ccc(Br)cc1)c1ccco1	0	2	-5	0	29*	-11
Cc1ccc2c(CC(=O)NNC(=O)c3ccccc3O)coc2c1	.	.	12	.	.	.
Cc1ccc(C)n1-c1ccc(N2CCOCC2)nc1	1	10	28	66*	3	71*
N#CC1=C(N)OC2=C(C(=O)CCC2)C1c1ccc2c(c1)OCO2 (stereo unspecified)	.	.	15	3	15	-10
O=C(COC(=O)C1CCC1)Nc1ccccc1Sc1ccccc1	2	4	6	-1	4	-8
Cc1cccc(NC(=O)NC(C)C(c2ccccc2)N2CCN(C)CC2)c1 (stereo unspecified)	1	-2	11	10	2	-3
SMILES	PERK inh	eIF4E-4G inh	PABP1 MLLE inh	PABP FP inh	PfM18AAP inh	eIF4H inh
O=c1cc(O)n(-c2ccc(Cl)cc2)c(=S)[nH]1	0	-7	0	-3	0	-2
S=C(Nc1ccc2nc(-c3ccccn3)c(-c3ccccn3)nc2c1)N1CCOCC1	-1	2	46*	44	1	34
COc1ccc(-n2c(Cc3cccn3C)nnc2SCC(=O)Nc2cccc(F)c2)cc1	-1	62*[fluorescence artefact?]	-33	6	7	1
O=C1/C(=C/c2ccco2)Oc2c1ccc(O)c2CN1CCCCC1	1	7	70	0	16	100
c1ccc2c(c1)nnn2Cc1nnc2sc(-c3ccc4c(c3)OCCO4)nn12	-1	20	41*	-5	2	-5
CC(=O)NC(Cc1ccccc1)C(=O)OCC(=O)c1ccccc1 (stereo unspecified)	1	1	16	-2	-1	-2
COc1ccccc1N(C(C)=O)C1=C(Cl)C(=O)c2ccccc2C1=O	.	.	39*	.	.	.
CCN(CC)CCCN1C(=O)C(=O)/C(=C(/O)c2cc(C)ccc2C)C1c1cccnc1 (stereo unspecified)	2	-5	-4	12	7	-8
O=c1[nH]cc(N(CCO)CCO)c(=O)[nH]1	0	94*	2	6	-6	0
CCc1nc2ccc(C(=O)N3CCN(c4ccccc4)CC3)cc2nc1CC	.	.	-11	-8	-4	-9
Oc1cccc(/C=N/Nc2cc(N3CCCC3)nc(N3CCCC3)n2)c1	0	-1	14	68	1	29*
CCn1c(-c2ccc(C)cc2)n[nH]c1=S	1	-4	-9	7	12	-2
O=C(O)c1ccccc1SCc1cn2cc(Cl)ccc2n1	2	0	6	6	-13	-1
O=C1[C@@H]2Cc3c([nH]c4ccccc34)C(c3cccc(Br)c3)N2C(=O)CN1C1CCN(Cc2ccccc2)CC1 (stereo partly specified)	.	.	-9	3	-2	-3
O=C(O)CCC(=O)Nc1ccc(C(=O)OCC(=O)c2ccc(Cl)cc2Cl)cc1	1	-3	-5	11	2	2
O=C(CSc1nnc(Nc2ccccc2F)s1)NC1CC1	.	.	-11	.	.	.
NS(=O)(=O)c1ccc(NC(=O)Nc2ccc(C(F)(F)F)cc2)cc1	1	5	-6	-2	-13	-7
O=C(N/N=C/c1cccc(F)c1)c1cc(-c2ccco2)nc2ccccc12	0	20	-18	54*	10	84*
COc1cc([N+](=O)[O-])ccc1NC(=O)NNC(=O)CCc1ccccc1	.	.	9	-1	0	-8
CC(=O)N(c1ccc2oc(=O)sc2c1)S(=O)(=O)c1cccc2cccnc12	.	.	26	-8	14	11
